This passage reports outcome and AC50 results from PubChem BioAssay (EPA / NIEHS).

Usually AC50 stands for the concentration giving half of the maximal activity seen.

Records with an inconclusive call do not appear. Activity calls are given as the source filed them. How the source made its calls, unless noted: active means hit-call score of the fitted dose curve at least 0.9, where 1 is the maximum; inconclusive means response in the unintended direction; inactive means score below 0.9.

Assay [1] addresses Agonist Androgen Response Element (ARE), AR (gene 367) (UniProt P10275). In words: OT_AR_ARELUC_AG_1440: Odyssey Thera (OT) 24-hour CHO-K1 Luciferase Assay for Agonist Androgen Response Element (ARE) (AID 2283379). An outline of the steps:
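Readout: luciferase bioluminescence from CHO-K1 ARE-luc cells, measured 24 h post-dosing; agonism = increased mean luminescence vs DMSO controls, fitted in positive direction.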

Assay [2] deals with Estrogen receptor (Homo sapiens) (UniProt P03372). The assay is described as follows: OT_ERa_GFPERaERE_0480: Odyssey Thera (OT) 8-hour HeLa Transcription Induction Assay for Estrogen Receptor (AID 2283381; active means hit-call score of the fitted dose curve at least 0.9, where 1 is the maximum; inactive means score below 0.9). An outline of the steps: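 Fluorescence microscopy with high-content image analysis measures ERE-driven GFP induction in HeLa cells at 8 h post-dose. Increases fitted against DMSO baseline.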
Sequence of Estrogen receptor (Homo sapiens) (P03372 whole entry, looked up): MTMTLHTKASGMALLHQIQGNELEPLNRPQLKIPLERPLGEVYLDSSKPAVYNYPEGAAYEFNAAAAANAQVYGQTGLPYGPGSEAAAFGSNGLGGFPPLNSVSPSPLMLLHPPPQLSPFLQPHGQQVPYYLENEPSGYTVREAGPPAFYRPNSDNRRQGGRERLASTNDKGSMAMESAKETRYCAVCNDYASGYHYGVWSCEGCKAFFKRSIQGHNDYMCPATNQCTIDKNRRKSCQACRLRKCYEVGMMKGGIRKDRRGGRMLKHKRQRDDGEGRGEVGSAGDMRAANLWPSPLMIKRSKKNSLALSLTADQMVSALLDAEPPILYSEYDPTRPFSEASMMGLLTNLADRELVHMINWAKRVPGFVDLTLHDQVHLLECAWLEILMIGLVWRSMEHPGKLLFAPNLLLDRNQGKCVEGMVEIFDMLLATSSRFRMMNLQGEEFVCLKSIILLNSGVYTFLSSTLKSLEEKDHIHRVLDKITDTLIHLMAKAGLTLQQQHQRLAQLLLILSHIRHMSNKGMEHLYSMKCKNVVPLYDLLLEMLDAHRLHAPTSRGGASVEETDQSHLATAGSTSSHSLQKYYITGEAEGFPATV

For assay [3] the target is unchanged. In words: OT_ERa_GFPERaERE_0120: Odyssey Thera (OT) 2-hour HeLa Transcription Induction Assay for Estrogen Receptor (AID 2283382). An outline of the steps:
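Fluorescence-microscopy images of the GFP-ERα/ERE reporter, scored by high-content image algorithms, give the readout. HeLa exposure lasted 2 h, and only signal increase over DMSO was fitted.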

Assay [4] addresses Bile acid receptor (Homo sapiens) (UniProt Q96RI1). In words: OT_FXR_FXRSRC1_0480: Odyssey Thera (OT) 8-hour HEK293T Protein-Complementation Assay for Farnesoid X receptor/SRC-1 Co-activator (AID 2283383). An outline of the steps: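 Binding of FXR to coactivator SRC-1 was read as fluorescence from a reconstituted split reporter in HEK293T cells, 8 h after chemical addition. Only increases in signal versus DMSO were fit.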

The target is the same in assay [5]. The assay is described as follows: OT_FXR_FXRSRC1_1440: Odyssey Thera (OT) 24-hour HEK293T Protein-Complementation Assay for Farnesoid X receptor/SRC-1 Co-activator (AID 2283384). An outline of the steps:
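Protein-fragment complementation: FXR and SRC-1 fused to reporter fragments that reassemble on interaction, read by fluorescence intensity. Human HEK293T cells measured 24 h post-dose; positive-direction fit versus DMSO.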

Assay [6] concerns the target Retinoic acid receptor RXR-alpha (Homo sapiens) (UniProt P19793). The assay is described as follows: OT_NURR1_NURR1RXRa_0480: Odyssey Thera (OT) 8-hour HEK293T Protein Complementation Assay for Nurr1/retinoid X receptor (RXR) (AID 2283385). An outline of the steps: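 Interaction of Nurr1 with RXRα read as reconstituted reporter fluorescence in a HEK293T fragment-complementation system, 8 h post-treatment; increase over DMSO baseline analysed.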

The target is the same in assay [7]. In words: OT_NURR1_NURR1RXRa_1440: Odyssey Thera (OT) 24-hour HEK293T Protein Complementation Assay for Nurr1/retinoid X receptor (RXR) (AID 2283386). An outline of the steps:
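Gain in fluorescence, fitted relative to DMSO, reflects Nurr1–RXRα association in HEK293T cells after 24 h dosing. Bait and prey are each linked to a reporter-protein fragment that reassembles on interaction.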

For assay [8], the target named is Estrogen receptor beta (Homo sapiens) (UniProt Q92731). The assay is described as follows: OT_ER_ERbERb_1440: Odyssey Thera (OT) 24-hour HEK293T Protein-Complementation Assay for Estrogen Receptor-beta/-beta Homodimer (AID 2283380).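 Further: fluorescence gain from ER beta LBD homodimer complementation read by laser scanning cytometry; scored as signal increase over DMSO baseline for both agonists and antagonists.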 In short, it runs like this:
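Fluorescence increase, nuclear for agonists or whole-cell for antagonists, relative to DMSO vehicle, quantified by laser scanning cytometer after fixation and Draq5 staining. Readout from 24 h treatment of HEK293T cells carrying complementation-paired ER beta LBD (aa 310-547).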

Sequence of Agonist Androgen Response Element (ARE), AR (gene 367) (P10275 whole entry, looked up): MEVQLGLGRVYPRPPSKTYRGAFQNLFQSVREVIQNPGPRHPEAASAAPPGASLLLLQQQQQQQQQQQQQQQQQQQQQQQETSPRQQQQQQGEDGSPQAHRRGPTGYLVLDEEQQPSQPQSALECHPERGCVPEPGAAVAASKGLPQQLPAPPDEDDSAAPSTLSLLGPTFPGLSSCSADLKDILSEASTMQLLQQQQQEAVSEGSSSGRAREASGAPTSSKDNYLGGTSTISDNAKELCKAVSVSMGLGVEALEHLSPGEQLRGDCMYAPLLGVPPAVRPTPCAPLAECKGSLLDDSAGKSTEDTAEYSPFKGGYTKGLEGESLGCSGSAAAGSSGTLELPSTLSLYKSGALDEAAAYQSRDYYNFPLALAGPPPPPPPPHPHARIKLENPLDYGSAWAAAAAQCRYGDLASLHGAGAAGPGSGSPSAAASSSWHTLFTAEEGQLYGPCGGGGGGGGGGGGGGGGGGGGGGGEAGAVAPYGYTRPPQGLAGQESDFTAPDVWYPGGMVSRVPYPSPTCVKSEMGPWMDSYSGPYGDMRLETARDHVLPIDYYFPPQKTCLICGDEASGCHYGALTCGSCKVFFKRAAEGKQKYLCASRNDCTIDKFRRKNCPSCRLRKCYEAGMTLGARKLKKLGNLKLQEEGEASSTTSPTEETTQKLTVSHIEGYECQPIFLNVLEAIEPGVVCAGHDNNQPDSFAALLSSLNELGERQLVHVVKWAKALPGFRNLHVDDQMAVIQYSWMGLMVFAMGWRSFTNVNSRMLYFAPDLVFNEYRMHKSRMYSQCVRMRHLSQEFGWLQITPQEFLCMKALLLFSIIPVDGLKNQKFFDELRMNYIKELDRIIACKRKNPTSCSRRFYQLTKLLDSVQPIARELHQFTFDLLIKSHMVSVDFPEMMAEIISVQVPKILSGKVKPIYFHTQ
Sequence of Bile acid receptor (Homo sapiens) (Q96RI1 whole entry, looked up): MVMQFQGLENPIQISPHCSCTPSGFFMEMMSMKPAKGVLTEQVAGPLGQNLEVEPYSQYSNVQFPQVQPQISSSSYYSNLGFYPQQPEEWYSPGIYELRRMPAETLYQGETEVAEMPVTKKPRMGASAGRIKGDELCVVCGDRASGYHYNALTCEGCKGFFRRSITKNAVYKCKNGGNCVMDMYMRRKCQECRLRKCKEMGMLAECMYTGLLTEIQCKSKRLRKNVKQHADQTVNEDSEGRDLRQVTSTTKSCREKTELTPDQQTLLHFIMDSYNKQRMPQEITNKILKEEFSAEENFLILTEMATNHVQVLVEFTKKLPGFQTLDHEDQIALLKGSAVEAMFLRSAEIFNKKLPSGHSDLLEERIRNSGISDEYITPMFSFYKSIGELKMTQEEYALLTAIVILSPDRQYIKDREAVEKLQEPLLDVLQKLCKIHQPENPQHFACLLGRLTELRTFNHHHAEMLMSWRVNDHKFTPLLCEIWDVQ
Sequence of Retinoic acid receptor RXR-alpha (Homo sapiens) (P19793 whole entry, looked up, the tested form may be a part): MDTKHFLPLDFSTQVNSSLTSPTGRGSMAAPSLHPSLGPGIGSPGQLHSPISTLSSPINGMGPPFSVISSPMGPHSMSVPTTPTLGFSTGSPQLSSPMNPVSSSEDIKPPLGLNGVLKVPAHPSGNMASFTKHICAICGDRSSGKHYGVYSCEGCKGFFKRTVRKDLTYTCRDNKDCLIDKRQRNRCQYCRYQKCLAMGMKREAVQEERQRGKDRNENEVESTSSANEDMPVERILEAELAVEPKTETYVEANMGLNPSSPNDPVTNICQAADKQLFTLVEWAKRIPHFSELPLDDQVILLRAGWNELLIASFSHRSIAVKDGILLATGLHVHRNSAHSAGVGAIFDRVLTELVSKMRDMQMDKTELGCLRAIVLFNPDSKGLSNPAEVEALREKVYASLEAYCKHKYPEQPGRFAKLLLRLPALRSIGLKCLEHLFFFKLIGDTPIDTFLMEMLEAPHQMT
Sequence of Estrogen receptor beta (Homo sapiens) (Q92731 whole entry, looked up, the tested form may be a part): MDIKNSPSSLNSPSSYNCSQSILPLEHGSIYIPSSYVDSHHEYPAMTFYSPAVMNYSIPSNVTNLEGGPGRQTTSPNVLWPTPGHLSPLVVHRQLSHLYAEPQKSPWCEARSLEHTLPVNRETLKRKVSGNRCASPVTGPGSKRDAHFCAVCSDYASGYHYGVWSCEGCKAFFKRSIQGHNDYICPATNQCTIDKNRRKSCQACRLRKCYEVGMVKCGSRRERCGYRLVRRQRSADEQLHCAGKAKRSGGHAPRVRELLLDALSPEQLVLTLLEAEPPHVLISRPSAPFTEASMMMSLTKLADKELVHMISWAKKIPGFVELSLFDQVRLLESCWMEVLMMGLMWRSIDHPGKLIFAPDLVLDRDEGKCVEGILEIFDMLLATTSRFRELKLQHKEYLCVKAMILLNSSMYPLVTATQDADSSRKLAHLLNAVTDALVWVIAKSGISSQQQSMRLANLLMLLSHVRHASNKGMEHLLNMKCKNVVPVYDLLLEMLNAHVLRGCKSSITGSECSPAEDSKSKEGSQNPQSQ

Turning to `N#Cc1ccc(C(c2ccc(C#N)cc2)n2cncn2)cc1`, the compound was called inactive in assay [1], in assay [2], in assay [3], in assay [4], in assay [5] and in assay [6]. For the same compound, the outcome in assay [7] was inactive.
`CC(=O)/C=C/C1C(C)=CCCC1(C)C` (configuration not stated): the compound was called inactive in assay [2], in assay [3], in assay [4], in assay [6] and in assay [7].
For the compound `CCOC(=O)C1=NOC(c2ccccc2)(c2ccccc2)C1`, the compound was classed as inactive in assay [2], in assay [3], in assay [4], in assay [5], in assay [6] and in assay [7].
For the compound `O=C(O)CCC(=O)O`, the call in assay [2], in assay [3] and in assay [7] was inactive.
With `CCC(C)(O)CCCC(C)C` (configuration not stated), the result in assay [2], in assay [3], in assay [4], in assay [5] and in assay [7] was inactive.
On to `CCCCNC(=S)NCCCC`, for which the compound was called inactive in assay [8], in assay [2], in assay [3], in assay [4], in assay [5] and in assay [6]. Further, in assay [7], the call was inactive.
Take `Cc1ccc(C)c(OCCCC(C)(C)C(=O)O)c1`: the call in assay [1], in assay [2], in assay [3], in assay [4] and in assay [5] was inactive.
For `COc1cc(O)c(C(=O)c2ccccc2)cc1S(=O)(=O)O`, the compound was called inactive in assay [1], in assay [2], in assay [3] and in assay [7].
With `CCCCCCCCCC(C)=O`, the outcome in assay [1], in assay [2] and in assay [3] was inactive.
Take `NC(=O)Nc1ccccc1`: the compound was called inactive in assay [2], in assay [3], in assay [6] and in assay [7].
With `CCCCCCCCCCCCCC(=O)OC(C)C`, the half-maximal activity concentration (AC50) in assay [1] is 3.48 µM (active). For the same compound, the call in assay [2], in assay [3], in assay [4], in assay [6] and in assay [7] was inactive.
For the compound `CCCCCC(=O)OCC`, the compound was called inactive in assay [2], in assay [3], in assay [5] and in assay [7].
On to `C=C[C@@]1(C)CC(=O)[C@]2(O)[C@@]3(C)[C@@H](O)CCC(C)(C)[C@@H]3[C@H](O)[C@H](OC(C)=O)[C@@]2(C)O1`, for which the AC50 is 89.1 µM (active) in assay [2], 0.183 µM (active) in assay [6] and 0.396 µM (active) in assay [7]. Also, the compound was classed as inactive in assay [3].
`C=C(C)C1CC=C(C)CC1` (configuration not stated): the result in assay [2], in assay [3], in assay [6] and in assay [7] was inactive.
`CCC1COC(=O)O1` (configuration not stated): the outcome in assay [2], in assay [3], in assay [4], in assay [5], in assay [6] and in assay [7] was inactive.
On to `CCCCCCO`, for which the call in assay [2], in assay [3], in assay [6] and in assay [7] was inactive.
Consider `CC(=O)OC(C)c1ccccc1` (configuration not stated), for which the outcome in assay [8], in assay [2], in assay [3] and in assay [7] was inactive.
For `CCCCOCCOC(=O)COc1ccc(Cl)cc1Cl`, the compound was called inactive in assay [8], in assay [2], in assay [3] and in assay [6].
As for `CCOC(=O)c1ccccc1C`, the compound was called inactive in assay [2], in assay [3], in assay [4], in assay [6] and in assay [7].
On to `CC1=CCC2CC1C2(C)C` (configuration not stated), for which the compound was called inactive in assay [2] and in assay [3].
On to `CC(=O)OC1CCCCC1C(C)(C)C` (configuration not stated), for which the compound was called inactive in assay [1], in assay [8], in assay [2], in assay [3], in assay [6] and in assay [7].
Turning to `CCCCC(CC)COC(=O)/C=C/c1ccc(OC)cc1` (configuration not stated), the result in assay [1], in assay [2], in assay [3], in assay [6] and in assay [7] was inactive.
For the compound `O=C(OCCc1ccccc1)c1ccccc1`, the result in assay [2], in assay [3] and in assay [7] was inactive.
Regarding `CCCC=C(C=O)CC`, the outcome in assay [2], in assay [3] and in assay [7] was inactive.
Take `CCCCCCCCC(CO)CCCCCC` (configuration not stated): the result in assay [8], in assay [2], in assay [4], in assay [5] and in assay [7] was inactive. The concentration at half-maximal activity (AC50) in assay [3] is 17.7 µM (active).
As to `CC(=O)c1ccccc1O`, the compound was classed as inactive in assay [2], in assay [3] and in assay [7].
In the case of `CCCC(CC)c1ccccc1` (configuration not stated), the call in assay [8], in assay [2], in assay [3], in assay [6] and in assay [7] was inactive.
With `O=C(O)c1ccc2c(c1)C(=O)OC2=O`, the result in assay [1], in assay [2], in assay [5], in assay [6] and in assay [7] was inactive. Besides, the half-maximal activity concentration (AC50) in assay [3] was 22.6 µM (active).
For `O=C(Oc1ccccc1)c1ccccc1O`, the call in assay [2], in assay [3] and in assay [6] was inactive.
On to `C1CNCCN1`, for which the call in assay [8], in assay [2], in assay [3] and in assay [7] was inactive.
Turning to `CCCCC(=O)O`, the call in assay [2], in assay [3], in assay [4] and in assay [7] was inactive.
Turning to `CC1(C)[C@@H]2CC[C@@]1(C)C(=O)C2`, the compound was called inactive in assay [2], in assay [3], in assay [6] and in assay [7].
Turning to `CN(C)Cc1cc(CN(C)C)c(O)c(CN(C)C)c1`, the result in assay [1], in assay [2], in assay [3], in assay [5] and in assay [7] was inactive.
As for `O=C(O)C1CCC(C(=O)O)CC1` (configuration not stated), the result in assay [2], in assay [3], in assay [4] and in assay [7] was inactive.
Take `CCCCC(C=O)CC` (configuration not stated): the result in assay [2], in assay [3], in assay [4] and in assay [7] was inactive.
